Assay results taken from PubChem BioAssay AID463173 (ICCB-Longwood Screening Facility, Harvard Medical School, 2010).
The campaign covered roughly 52,000 compounds. About 4,300 (8.3%) were called active. The sample holds actives, similar compounds and a random draw of the others, so the mix is not that of the screen. Unmarked numbers belong to inactive results. No stated cut-off is given here; in the data, active means survival mostly below about 52% (no sharp cut-off); inactive means mostly above about 56%.

Each compound was assayed on DeltatarO mutant (assay: growth inhibition of S. aureus wild type versus tarO mutant, primary screen, teichoic acid synthesis inhibitors, RN4220, OD600 (AID 463173)). Conditions: OD600, 18 h, hits give low values, screened at 18.75 µg/mL (by protocol).

SMILES	survival
CCCCOc1ccc(-c2nnn(C(C)(C)C(=O)O)n2)cc1	99%
CCn1c2c(c(=O)n3ncc(C(=O)Nc4ccc(OC(F)(F)F)cc4)c13)CN(Cc1ccc(OC)cc1)CC2	94%
Cc1nc2c(C(=O)NCc3ccccc3Cl)c[nH]n2c(=O)c1Cc1cccc(Cl)c1	-16% (active)
CCOc1ccc(NC(=O)c2ccc(-c3ccccc3)s2)cc1	86%
Cc1ccc2nc(-c3ccccc3O)c(Nc3ccccc3C)n2c1	92%
O=S(=O)(Nc1ccc(Cl)cc1)c1cccc(S(=O)(=O)c2ccc(Cl)c(Cl)c2)c1	37% (active)
CCCNC(=O)c1cc2nc(-c3ccc(Br)cc3)cc(C(F)(F)F)n2n1	51% (active)
Cc1ccc(-n2ncc3c(Nc4ccc5c(c4)OCCO5)ncnc32)cc1Cl	117%
COC(=O)c1ccccc1NC(=O)NCCc1c(C)nn(C)c1C	86%
COc1ccc(NC(=O)C2=CC(c3ccc4c(c3)OCO4)=NS(=O)(=O)N2C)cc1OC	79%
Cc1ccn2cc(-c3ccc(C)c(NS(=O)(=O)c4ccc(Cl)cc4)c3)nc2c1	43% (active)
CC(C)Cc1ccc(S(=O)(=O)Nc2cc3c(cc2N2CCOCC2)n(C)c(=O)c(=O)n3C)cc1	79%
O=C(NCCc1ccccc1)c1cc(-c2cccc(Cl)c2)on1	76%
Cc1c(C(=O)OCc2ccccc2)[nH]c2c1C(=O)CC(c1ccc(C(C)(C)C)cc1)C2 (configuration not stated)	91%
CN(C(=O)CSc1nc2ccccc2n1CC(=O)NCc1ccc(F)cc1)c1ccc(F)cc1	128%
O=C(Nc1ccc(Cl)c(-c2nc3ccccc3o2)c1)c1cccc2c(Cl)cccc12	84%

SMILES	survival
Cc1ccc(C)c(N2CCN(C(=O)c3ccc4c(c3)N(Cc3ccc(F)cc3)C(=O)c3ccccc3S4=O)CC2)c1 (configuration not stated)	101%
Cc1cccc(C)c1NC(=O)c1csc2c1CCCC2	90%
CC(C)Cc1nn2cc(-c3cccc(Br)c3)nc2s1	112%
COc1ccc(C(=O)Nc2nnc(S(=O)(=O)N3CCC(C)CC3)s2)cc1OC	79%
Cc1nc(N2CCCC2)ncc1C(=O)Nc1ccc(F)cc1F	90%
Cn1nnc2c(NCc3ccccc3)ncnc21	32% (active)
COc1ccccc1Nc1c2c(nc3ccc(NC(=O)/C=C/c4cccc(OC)c4OC)cc13)CCCC2	74%
Cc1ccc(CC(=O)NCc2nc(-c3ccccc3)no2)cc1	77%
CCSc1nnc2c(n1)OC(c1cc(OC)c(OC)c(OC)c1)Nc1ccccc1-2 (configuration not stated)	61%
Cc1oc(-c2cccc(Cl)c2)nc1CSCC(=O)O	75%
Cc1ccc(N(Cc2cccs2)C(=O)C(C)Oc2ccc(Cl)c(C)c2)cc1 (configuration not stated)	58%
COc1ccc(CCNC(=O)c2c(O)nc3ccccn3c2=O)cc1	81%
COc1cc(-c2ccno2)ccc1S(=O)(=O)N1CCN(c2cccc(Cl)c2)CC1	-1% (active)
Cc1cccn2c(=O)c(C(=O)N3CCN(c4ccccc4)CC3)cnc12	49%
CCOC(=O)/C(C)=C1\NC(C)(C)Cc2ccccc21	92%
Nc1ncnc2sc3c(c12)CCCC3	57%
